# Laboratory results as given in PubChem BioAssay (NCI).
# This is part of a sample that, as a whole, favours compounds with a hit. Of some 83,000 tested, about 20% had one in any assay.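 Step 1: grow cells in 96-well plates. Step 2: add test compound at a single concentration. Step 3: incubate 48 h. Step 4: record percent growth.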 Values without a mark were called inactive. The source made the active and inactive calls.
# System: MCF7 breast
# Test: NCI-60 one-dose screen, 48 h (100 = growth as untreated, 0 = no growth, -100 = all killed)
# Conditions: 10 µM unless noted
# Procedure: Growth inhibition of the MCF7 human tumor cell line is measured as a screen for anti-cancer activity. Cells are grown in 96 well plates and exposed to the test compound for 48 hours. Compounds are tested at a single concentration, which is 10^-5 M for most compounds. The reported endpoint is percent growth (GI% or GIPRCNT), where numbers from 0 - 100% represent growth inhibition, and numbers from -100% - 0 represent cell death. For example, a value of 40 represents 60% growth inhibition. A value of 0 means no net growth occurred over the course of the experiment. A value of -40 indicates 40% of cells at the beginning of the experiment died by the end of the experiment. A value of -100 means all cells are dead at the end of the experiment.
# NCI-60 Human Tumor Cell Lines Screen was performed using the standard one-dose NCI protocol, which is described in more detail at https://dtp.cancer.gov/discovery_development/nci-60/default.htm.
# Compounds with GIPRCNT values below 10 were considered active. Activity score was based on GIPRCNT using the following formula: […]
# Score is 0 for GIPRCNT values of 100 or above, 50 for GIPRCNT values of 0, and 100 for GIPRCNT values of -100.
row,Compound,growth
1,O=C(NCc1ccc(Cn2c(=O)sn(-c3ccccc3)c2=O)cc1)OCc1ccc2c(Br)cc(Br)c(O)c2n1,-29% (active)
2,COc1ccc2c3ccnc(C(F)(F)F)c3n(CCCCN)c2c1,35.5%
3,O=C(CSc1nc2ccc([N+](=O)[O-])cc2[nH]1)Nc1cccc(Cl)c1,15.3%
4,CCCC[C@@H](C=O)NC(=O)[C@H](CC(C)C)NC(=O)[C@H](CC(C)C)NC(=O)OCc1ccccc1,0.513% (active)
5,Cc1cnc([C@]23CC[C@@H](C)[C@H](C)[C@H]2C2=CC[C@@H]4[C@@]5(C)Cc6c([nH]c7ccccc67)C(C)(C)[C@@H]5CC[C@@]4(C)[C@]2(C)CC3)o1,46.8% [100 µM]
6,CC1(C)S[C@@H]2[C@H](NC(=O)[C@H](C(=O)O)c3cccs3)C(=O)N2[C@H]1C(=O)O,110%
7,COc1cc2c(cc1OC(C)=O)C(=O)CCCC2,92.3%
8,N#CCCc1c[nH]c2ccccc12,94.8%
9,Cn1cc(-c2noc(-c3cn(C)c4ncc(Br)cc34)n2)c2cc(Cl)ccc21,65.9%
10,C1=C[C@H]2O[C@@H]1c1ccc3[nH]ccc3c12,96.1%
11,COc1ccc2c(c1)C(C)Cc1c(Cl)nc(C)nc1N2C (stereo not given),19.7%
12,CC1(C)NCCC[C@]2(C)[C@H]3C=CC4=C5C[C@](C)(CO)CC[C@]5(C)CC[C@@]4(C)[C@]3(C)CC[C@@H]12,-70.7% [100 µM] (active)
13,O=C(Nc1cccnc1)c1ccc2ccc3ccc(C(=O)Nc4cccnc4)nc3c2n1,28.9%
14,Cn1cc(-c2noc(C(=O)c3cn(C)c4ncccc34)n2)c2ccccc21,34.8%
15,COc1ccc(OC)c([N+](=O)[O-])c1C(=O)CNC(C)=O,92.7%
16,C[N+](C)(C)c1ncnc2[n-]cnc12,89.8%
17,CCN(CC)c1ccc2cc(C(Nc3ccc(Cl)cc3)c3nnnn3C(C)(C)C)c(=O)oc2c1 (stereo not given),74.2%
18,CC(C)(C)c1cc(C(=O)Nc2ccccc2C(=O)NCCN)cc(C(C)(C)C)c1,-63.1% (active)
19,CCN(CC)c1ccc(/C=C/C=C2\NC(=O)NC2=O)cc1,20.4%
20,c1nc(N2CCOCC2)c2[nH]ccc2n1,90.6%

row,Compound,growth
1,Nc1nc(Nc2ccccc2)c2ncn(Cc3cc4c(cc3Br)OCO4)c2n1,12.4%
2,Cc1cc(SC#N)ncn1,93.3%
3,Cc1cccc(C[C@H](NC(=O)Nc2ccc(Cl)cc2F)C(=O)N[C@@H]2C(=O)N3C[C@H](OC(=O)CCN(C)C)C[C@H]3C(=O)N3CCCC[C@H]3C(=O)N[C@@H](C)C(=O)N3C[C@H](C)C[C@H]3C(=O)O[C@H]2C)c1,13.4%
4,O=[N+]([O-])c1cccc(N=NNc2cccc([N+](=O)[O-])c2)c1,65.3%
5,CCOC(=O)c1c[nH]c2cc(OCC3CC3)c(OCC3CC3)cc2c1=O,104%
6,COc1c(C(C)=O)c(OCCCCOc2c(C(C)=O)c(OC)c3ccoc3c2OC)c(OC)c2occc12,64.4%
7,COc1ccc(-c2c(C)nn3c(NCCN4CCOCC4)cc(C)nc23)cc1OC,95.3%
8,NC(=O)c1c(NC(=O)COC(=O)Cc2ccccc2F)sc2c1CCC2,88.8%
9,CCOC(=O)c1c[nH]n2c(=S)ncnc12,96.3%
10,C=C(C)[C@@H]1CC[C@]2(COCCCN)CC[C@]3(C)[C@H](CC[C@@H]4[C@@](C)(CCCNCCCN)[C@H](C(=C)C)CC[C@]43C)[C@@H]12,-47.9% [100 µM] (active)
11,CCCn1ccnc1C(O)c1ccc(OCc2ccccc2)c(OC)c1 (stereo not given),85.4%
12,CN(C)CCOc1ccc(/C(=C(/CCCl)c2ccccc2)c2ccccc2)cc1,3.24% (active)
13,CCOc1cc(/C=N\NC(=O)N/N=C/c2ccc(O)c(OCC)c2)ccc1O,17.4%
14,Cn1cc(-c2nnc(-c3ccccc3)s2)c2cc(Br)cnc21,40.5%
15,Nc1cc(N)c(N=Nc2ccc(S(=O)(=O)O)cc2)cc1N=Nc1ccc(-c2ccc(N=Nc3ccc(O)c(C(=O)O)c3)cc2)cc1,95.5%
16,N/C(=N\c1nc2ccccc2[nH]1)NC(=O)Cc1cccc2ccccc12,59.4%
17,O=C(Nc1ccc(F)cc1)c1ccccc1,96%
18,CCOc1ccc2sc(NS(=O)(=O)c3ccc(N)cc3)nc2c1,97.4%
19,Cc1cnc(N)nc1OCCNC(=O)c1cccc(-c2ccc(S(=O)(=O)Nc3ccc4c(c3)N(C(=O)C3CC3)CCC4)cc2)c1,77.2%
20,COc1cc2c(c(OC)c1)C1c3cc(OC)ccc3NC(=O)N1CC2 (stereo not given),58.3%
